Source: PubChem BioAssay (NCI)
About 79,000 compounds went through this panel and 15% of them were active in at least one assay; those are over-represented in the sample as a whole. Active and inactive are the calls of the source. Cut-off read from the data, not from the text of the source: active = growth inhibition above about 70%; inactive = the rest.

What was measured:
[1] = NCI Yeast Anticancer Drug Screen. Data for the rad52 strain (AID 147);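 note: 0% = growth of vehicle-treated control cultures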; details: S. cerevisiae rad52 mutant growth inhibition, active compounds read high
How it was run: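 The repair-mutant yeast strain was incubated with compounds, then growth was read and inhibition derived relative to vehicle.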

[2] = NCI Yeast Anticancer Drug Screen. Data for the wt1 strain (AID 149);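 note: 0% = growth of vehicle-treated wt1 cultures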; details: S. cerevisiae wt1 strain (SPY 50644) growth inhibition, active compounds read high
How it was run: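 The wt1 strain was treated with compounds, and growth was compared with vehicle-treated cultures to give inhibition.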

[3] = NCI Yeast Anticancer Drug Screen. Data for the rad50EPP+ strain (AID 151);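 note: 0% = growth of vehicle-treated control cultures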; details: S. cerevisiae rad50 mutant strain, active compounds read high
How it was run: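 Vehicle-normalised growth inhibition; rad50EPP+ yeast strain, altered in DNA damage repair, compound-treated.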

[4] = NCI Yeast Anticancer Drug Screen. Data for the rad50 strain (AID 155);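 note: 0% = growth of vehicle-only cultures of the same strain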; details: S. cerevisiae rad50 strain growth inhibition, active compounds read high
How it was run: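 Cells are treated with compound, grown, and their growth is then scored against vehicle-only cultures of the same repair-deficient yeast strain.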

[5] = NCI Yeast Anticancer Drug Screen. Data for the mec2-1 strain (AID 157); details: S. cerevisiae mec2-1 strain, active compounds read high
How it was run: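 Mutant yeast (mec2-1) grown with compound; growth inhibition relative to vehicle control reported.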

[6] = NCI Yeast Anticancer Drug Screen. Data for the rad14 strain (AID 159);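 note: 0% = growth of vehicle-treated control cultures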; details: S. cerevisiae rad14 strain growth inhibition, active compounds read high
How it was run: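 Readout: yeast growth inhibition, referenced to vehicle-only cultures. Strain bears a defined alteration in DNA damage repair.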

[7] = NCI Yeast Anticancer Drug Screen. Data for the sgs1 mgt1 strain (AID 161);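 note: 0% = growth of cultures given vehicle only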; details: S. cerevisiae sgs1 mgt1 strain, active compounds read high
How it was run: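 This yeast growth screen uses a strain with defined DNA-repair lesions; compound-treated growth is compared with vehicle-treated growth.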

[8] = NCI Yeast Anticancer Drug Screen. Data for the cln2 rad14 strain (AID 165);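 note: 0% = growth equal to vehicle treated cultures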; details: S. cerevisiae cln2 rad14 strain, active compounds read high
How it was run: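 Readout is yeast growth inhibition versus vehicle-treated controls, using a strain with cln2 and rad14 alterations exposed to compound.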

[9] = NCI Yeast Anticancer Drug Screen. Data for the bub3 strain (AID 167); details: S. cerevisiae bub3 mutant strain, active compounds read high
How it was run: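 Part of a panel of yeast mutants defective in DNA damage repair or cell cycle regulation. Each strain is grown with compound, and inhibition is calculated relative to solvent-treated cultures.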

[10] = NCI Yeast Anticancer Drug Screen. Data for the mlh1 strain (AID 171);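 note: 0% = growth of vehicle-treated control cultures of the same strain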; details: S. cerevisiae mlh1 strain growth inhibition, active compounds read high
How it was run: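 Measured: yeast growth. Reference: vehicle-treated controls. Organism: strain with a defined alteration affecting DNA damage repair or cell cycle control, treated with compound.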

[11] = NCI Yeast Anticancer Drug Screen. Data for the sgs1 strain (AID 173);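 note: 0% = growth of vehicle-only control cultures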; details: S. cerevisiae sgs1 mutant, active compounds read high
How it was run: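 Each compound was added to cultures of the altered yeast strain. Growth was recorded, and inhibition was derived by comparison with vehicle controls.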

[12] = NCI Yeast Anticancer Drug Screen. Data for the mlh1 rad18 strain (AID 175); details: S. cerevisiae mlh1 rad18 strain growth inhibition, active compounds read high
How it was run: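 Genetically defined yeast (DNA repair-deficient) exposed to compounds; growth inhibition determined relative to vehicle.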

[13] = NCI Yeast Anticancer Drug Screen. Data for the rad18 strain (AID 177); details: S. cerevisiae rad18 mutant growth inhibition, active compounds read high
How it was run: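 Vehicle-treated cultures served as the baseline for scoring compound-induced growth inhibition in DNA-repair-mutant yeast.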

[14] = NCI Yeast Anticancer Drug Screen. Data for the CLN2oe strain (AID 163);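 note: 0% = growth of vehicle-only control cultures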; details: S. cerevisiae CLN2oe strain, active compounds read high
How it was run: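 Compounds are applied to yeast harbouring a defined cell-cycle control change; reduced growth compared with vehicle-treated controls gives the value.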

[15] = NCI Yeast Anticancer Drug Screen. Data for the wt2 strain (AID 169);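 note: 0% = growth of vehicle-treated yeast cultures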; details: S. cerevisiae wt2 strain growth inhibition, active compounds read high
How it was run: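 Against vehicle-treated controls, the growth of yeast exposed to each compound was compared, and the inhibition was recorded.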

[16] = at 5.0 µM (retest, dose inferred, filed as 0.5)
[17] = at 50.0 µM (retest, dose inferred, filed as 5.0)

Measured: growth inhibition

CCN1/C(=C/c2ccc3ccccc3[n+]2CC)C=Cc2ccccc21
active: [1]; at 11.0 µM 87% | [1]; at 33.0 µM 98% | [1]; at 100.0 µM 98% | [2]; at 11.0 µM 75% | [2]; at 33.0 µM 99% | [2]; at 100.0 µM 99% | [3]; at 100.0 µM 92% | [4]; [16] 99% | [4]; at 11.0 µM 81% | [4]; at 33.0 µM 97% | [4]; [17] 97% | [4]; at 50.0 µM 90.5% | [4]; at 100.0 µM 96% | [5]; [16] 99% | [5]; at 11.0 µM 98% | [5]; at 33.0 µM 99% | [5]; [17] 98% | [5]; at 50.0 µM 92% | [5]; at 100.0 µM 99% | [6]; at 11.0 µM 98% | [6]; at 33.0 µM 98% | [6]; at 100.0 µM 98% | [7]; [17] 98% | [7]; at 50.0 µM 93% | [8]; [17] 100% | [8]; at 50.0 µM 90.9% | [9]; at 11.0 µM 96% | [9]; at 33.0 µM 98% | [9]; [17] 99% | [9]; at 50.0 µM 91% | [9]; at 100.0 µM 98% | [10]; at 33.0 µM 97% | [10]; at 100.0 µM 97% | [11]; at 11.0 µM 93% | [11]; at 33.0 µM 97% | [11]; at 100.0 µM 97% | [12]; [16] 100% | [12]; [17] 99% | [12]; at 50.0 µM 90.2% | [13]; at 11.0 µM 90% | [13]; at 33.0 µM 96% | [13]; at 100.0 µM 97%
inactive: [1]; at 1.2 µM -19% | [1]; at 3.7 µM -14% | [2]; at 1.2 µM -13% | [2]; at 3.7 µM -12% | [3]; at 1.2 µM 4% | [3]; at 3.7 µM 6% | [3]; at 11.0 µM 8% | [3]; at 33.0 µM 67% | [4]; at 1.2 µM -3% | [4]; at 3.7 µM -2% | [5]; at 1.2 µM -3% | [5]; at 3.7 µM 16% | [6]; at 1.2 µM -27% | [6]; at 3.7 µM 1% | [7]; [16] 7% | [8]; [16] 58% | [9]; at 1.2 µM -3% | [9]; at 3.7 µM 37% | [9]; [16] 42% | [10]; at 1.2 µM -27% | [10]; at 3.7 µM -15% | [10]; at 11.0 µM 41% | [11]; at 1.2 µM -9% | [11]; at 3.7 µM -17% | [13]; at 1.2 µM -5% | [13]; at 3.7 µM -4%

S=c1cn[nH]c2ccc(Br)cc12
inactive: [1]; at 1.2 µM -1% | [1]; at 3.7 µM 8% | [1]; at 11.0 µM 10% | [1]; at 33.0 µM 52% | [2]; at 1.2 µM -5% | [2]; at 3.7 µM -6% | [2]; at 11.0 µM -11% | [2]; at 33.0 µM 1% | [2]; at 100.0 µM 43% | [3]; at 1.2 µM -2% | [3]; at 3.7 µM -1% | [3]; at 11.0 µM 17% | [4]; at 1.2 µM -3% | [4]; at 3.7 µM -9% | [4]; [16] -152% | [4]; at 11.0 µM 13% | [4]; [17] 66% | [4]; at 50.0 µM 69.5% | [5]; at 1.2 µM 2% | [5]; at 3.7 µM -3% | [5]; [16] -53% | [5]; at 11.0 µM -6% | [5]; at 33.0 µM 8% | [5]; [17] -9% | [5]; at 50.0 µM 56.3% | [5]; at 100.0 µM 53% | [6]; at 1.2 µM 2% | [6]; at 3.7 µM 4% | [6]; at 11.0 µM 5% | [6]; at 33.0 µM 30% | [6]; at 100.0 µM 62% | [7]; [16] -58% | [7]; [17] 61% | [7]; at 50.0 µM 68.9% | [14]; at 1.2 µM -4% | [14]; at 3.7 µM -4% | [14]; at 11.0 µM -5% | [14]; at 33.0 µM 40% | [9]; at 1.2 µM -12% | [9]; at 3.7 µM -9% | [9]; [16] -79% | [9]; at 11.0 µM -12% | [9]; at 33.0 µM 52% | [9]; [17] 60% | [15]; at 1.2 µM -4% | [15]; at 3.7 µM -3% | [15]; at 11.0 µM -5% | [15]; at 33.0 µM 20% | [15]; at 100.0 µM 40% | [10]; at 1.2 µM 4% | [10]; at 3.7 µM -7% | [10]; at 11.0 µM -5% | [10]; at 33.0 µM 46% | [11]; at 1.2 µM -2% | [11]; at 3.7 µM -6% | [11]; at 11.0 µM -5% | [11]; at 33.0 µM 61% | [13]; at 1.2 µM 0% | [13]; at 3.7 µM 2% | [13]; at 11.0 µM 26%
active: [1]; at 100.0 µM 74% | [3]; at 33.0 µM 70% | [3]; at 100.0 µM 83% | [4]; at 33.0 µM 78% | [4]; at 100.0 µM 85% | [14]; at 100.0 µM 76% | [9]; at 50.0 µM 77% | [9]; at 100.0 µM 72% | [10]; at 100.0 µM 73% | [11]; at 100.0 µM 85% | [13]; at 33.0 µM 86% | [13]; at 100.0 µM 89%

CCC(c1ccc(O)cc1)C(CC)c1ccc(OCCN)cc1 (stereo not given)
active: [1]; at 100.0 µM 88% | [4]; at 100.0 µM 88% | [6]; at 100.0 µM 98% | [7]; [17] 76% | [9]; at 100.0 µM 72% | [15]; at 100.0 µM 92% | [10]; at 100.0 µM 91% | [11]; at 100.0 µM 94% | [13]; at 100.0 µM 91%
inactive: [1]; at 1.2 µM -5% | [1]; at 3.7 µM 0% | [1]; at 11.0 µM 0% | [1]; at 33.0 µM 11% | [2]; at 1.2 µM -4% | [2]; at 3.7 µM -4% | [2]; at 11.0 µM -8% | [2]; at 33.0 µM -8% | [2]; at 100.0 µM 27% | [3]; at 1.2 µM -3% | [3]; at 3.7 µM 1% | [3]; at 11.0 µM 12% | [3]; at 33.0 µM 1% | [3]; at 100.0 µM 10% | [4]; at 1.2 µM 0% | [4]; at 3.7 µM -1% | [4]; [16] 18% | [4]; at 11.0 µM 3% | [4]; at 33.0 µM 27% | [4]; [17] 69% | [4]; at 50.0 µM 27.9% | [5]; at 1.2 µM -3% | [5]; at 3.7 µM -3% | [5]; [16] -4% | [5]; at 11.0 µM -7% | [5]; at 33.0 µM -4% | [5]; [17] 8% | [5]; at 50.0 µM 6.25% | [5]; at 100.0 µM 64% | [6]; at 1.2 µM -3% | [6]; at 3.7 µM 1% | [6]; at 11.0 µM 3% | [6]; at 33.0 µM 17% | [7]; [16] 0% | [7]; at 50.0 µM 60.1% | [8]; [16] -2% | [8]; [17] 25% | [8]; at 50.0 µM -1.25% | [9]; at 1.2 µM -2% | [9]; at 3.7 µM -3% | [9]; [16] -19% | [9]; at 11.0 µM -7% | [9]; at 33.0 µM -1% | [9]; [17] 62% | [9]; at 50.0 µM 45.1% | [15]; at 1.2 µM -2% | [15]; at 3.7 µM -9% | [15]; at 11.0 µM 6% | [15]; at 33.0 µM 8% | [10]; at 1.2 µM -3% | [10]; at 3.7 µM -4% | [10]; at 11.0 µM -5% | [10]; at 33.0 µM 12% | [11]; at 1.2 µM -23% | [11]; at 3.7 µM -46% | [11]; at 11.0 µM -18% | [11]; at 33.0 µM 15% | [13]; at 1.2 µM -7% | [13]; at 3.7 µM -6% | [13]; at 11.0 µM -6% | [13]; at 33.0 µM 0%
